Screen size: about 310,000 compounds; about 17,000 (5.5%) were called active. About 11% were inconclusive and are not listed. Calls follow the shape of the dose curve; as a rule, active = well fitted inhibition curve with a large enough effect; inconclusive = small, poorly fitted or top-dose-only effect, or effect the other way; inactive = no such curve, though single readings can be large or run the other way. The entries come from a sample that favours actives as a whole. A call without a number means that no potency is given here.
Potency is read from the fitted curve at half-maximal effect.

The experiment deals with Nuclear receptor ROR-gamma (Mus musculus) (UniProt P51450). Put plainly: qHTS for inhibitors of ROR gamma transcriptional activity. Also: nearly all actives have a fitted effect of over 60% in size. Conditions: Drosophila S2 Gal4-RORgamma UAS-luciferase reporter, 20 h; series mostly up to 53.6 µM. From the text: NIH Molecular Libraries Probe Production Network [MLPCN] NIH Chemical Genomics Center [NCGC] MLPCN Grant: R03 DA026211-01 Assay Provider: Dan Littman, New York University Assay Overview: The retinoic acid-related orphan receptor (ROR) gamma is a transcription factor that has a central role in the differentiation of Th17 cells, a subset of T helper cells that secrete the inflammatory cytokines IL-17, IL-17F, and IL-22. Th17 cells have been implicated in graft versus host disease, autoimmune disease and asthma. ROR gamma is induced in naive T helper cells in the presence of TGF-beta combined with IL-6, IL-21, or IL-23, and thereafter directs the expression of the Th17 lineage cytokines. To study the mechanism of action of ROR gamma, an insect cell-based assay was screened. This Drosophila Schneider cell line was stably transfected with two vectors: a gene expressing a fusion of the Gal4 DNA binding domain and ROR gamma transactivation domain under the control of the metallothionine promoter and a Photinus luciferase reporter regulated by the Gal4 binding site enhancer, UAS. […] Small molecule inhibitors of ROR gamma activity are detected by a decrease in luciferase reporter activity.
Chain of Nuclear receptor ROR-gamma (Mus musculus) (P51450 whole entry, looked up, the tested form may be a part): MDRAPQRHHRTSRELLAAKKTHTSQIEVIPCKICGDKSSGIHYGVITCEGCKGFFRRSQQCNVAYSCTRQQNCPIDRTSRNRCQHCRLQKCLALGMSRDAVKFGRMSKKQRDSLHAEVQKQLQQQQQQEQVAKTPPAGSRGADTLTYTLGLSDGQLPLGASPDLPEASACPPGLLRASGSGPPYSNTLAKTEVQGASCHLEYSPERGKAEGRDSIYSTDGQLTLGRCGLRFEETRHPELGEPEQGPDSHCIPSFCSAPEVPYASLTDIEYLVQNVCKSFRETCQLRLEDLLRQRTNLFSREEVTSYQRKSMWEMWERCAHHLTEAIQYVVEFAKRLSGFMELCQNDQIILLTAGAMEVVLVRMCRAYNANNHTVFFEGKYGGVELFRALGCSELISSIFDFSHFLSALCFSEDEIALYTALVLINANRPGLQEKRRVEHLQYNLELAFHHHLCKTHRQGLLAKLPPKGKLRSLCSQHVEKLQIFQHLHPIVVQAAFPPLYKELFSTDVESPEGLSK
Assay Protocol Summary: For screening, 600 cells in 4 uL/well were dispensed into white solid 1536-well plates (Grenier) using a solenoid-based dispenser. Following transfer of 23 nL compound or DMSO vehicle by a pin tool, the plates were incubated 1 hr at ambient temperature, and 1 uL/well copper sulfate (700 uM final concentration) was added. The plates were centrifuged 15 s at 1000 RPM and incubated 20 hr at ambient temperature. After addition of 1.5 uL Photinus luciferase detection reagent, the plates were incubated 10 min at ambient temperature and then read by an ViewLux (Perkin Elmer) to detect luminescence. Keywords: NIH Roadmap, MLPCN, MLI, MLSMR, qHTS, NCGC, qHTS, nuclear hormone receptor, retinoic acid-related orphan receptor, ROR gamma
As to `CCc1cccc(C)c1N1C(=O)CN(Cc2ccccc2)C1=S`, the Potency entry was “inactive”.
For the compound `O=C1NC(c2cccc(Cl)c2)Nc2ccccc21` (centres undefined), the Potency entry was “inactive”.
The same measure for `O=C(Nc1ccc(S(=O)(=O)Nc2ccccn2)cc1)c1ccccc1`: “inactive”.
As to `CC(=O)c1cccc(NC(=S)N2CCN(S(C)(=O)=O)CC2)c1`, the Potency entry is “inactive”.
The same measure for `CCOc1ccc(-n2c(SCC(=O)OC)nc3sc4c(c3c2=O)CCN(C)C4)cc1`: “inactive”; for `Cn1cc([N+](=O)[O-])c(C(=O)Nc2cnn(Cc3ccc(F)cc3)c2)n1`: “inactive”; for `CC(=O)Nc1nc2ccccc2n1Cc1ccc(C)cc1`: 1.26 µM (active).
On to `COC(=O)c1ccc(OC(=O)c2cnccn2)cc1`, for which the Potency entry is “inactive”.
The same measure for `CCCOc1ccc(N/C=C/C(=O)C(C)(C)C)cc1`: “inactive”; for `CCOCC(=O)Nc1cc(OC)c(Cl)cc1OC`: “inactive”.
The same measure for `Cc1ccc(OCc2cc(C(=O)N(C)CCc3ccccc3)no2)cc1C`: “inactive”; for `CN(C)CCN(C(=O)C1=COCCO1)c1nc2ccc(Cl)cc2s1`: “inactive”; for `COc1ccc(Oc2ncc3nc(C)c(=O)n(-c4ccccc4)c3n2)cc1`: “inactive”.
Regarding `COc1ccccc1CNS(=O)(=O)c1ccc2c(c1)NC(=O)CS2`, the Potency entry was “inactive”.
The same measure for `COc1ccc(N(CC(=O)NCc2ccc(F)cc2)C(=O)CCC(=O)Nc2nccs2)cc1`: “inactive”.
Regarding `C=CCn1c(SCC(=O)NC)nnc1C12CC3CC(CC(C3)C1)C2`, the Potency entry was “inactive”.
Turning to `CC1(C)Oc2ccc3ccc(=O)oc3c2/C(=N/O)C1=O`, the Potency result was “inactive”.
The same measure for `CC(C)Oc1ccc(Cc2n[nH]c(=S)n2Cc2ccccc2)cc1Cl`: 3.98 µM (active).
The same measure for `COc1cccc(-n2cc(C(=O)O)c3ccccc3c2=O)c1`: “inactive”; for `COc1ccc(/C=C/C(=O)Nc2cccnc2)cc1OC`: “inactive”; for `COc1cccc(NS(=O)(=O)c2ccc3[nH]cc(C(=O)NCCCOC(C)C)c(=O)c3c2)c1`: “inactive”.
The same measure for `CC1CCCCN1C(=O)Cn1c(=O)oc2cc(S(=O)(=O)N3CCCCC3)ccc21` (centres undefined): “inactive”; for `O=C(Nc1cccc(Cl)c1Cl)c1ccccc1NC(=O)C1CC=CCC1C(=O)O` (centres undefined): “inactive”; for `COc1ccc(C(=O)NNC(=S)NC(=O)c2ccccc2)cc1`: 4.47 µM (active).
Regarding `Cc1ccnc(N2C(=O)c3ccc([N+](=O)[O-])cc3C2=O)c1`, the Potency result is “inactive”.
The same measure for `COc1cccc2cc(C(=O)NCc3ccc(C)cc3)c(=N)oc12`: “inactive”.
The same measure for `O=C(/C=C/c1ccc(F)cc1)NCCNC(=O)/C=C/c1ccc(F)cc1`: “inactive”; for `NC(N)=N/N=C/c1ccc(Cl)c([N+](=O)[O-])c1`: “inactive”; for `O=C(Nc1nnc(C2CC2)s1)c1cc(Cl)sc1Cl`: 11.2 µM (active).
The same measure for `CCCCN1CCNC1=S`: 12.6 µM (active); for `COC(=O)c1ccc(CSc2ccc3nnc(-c4ccccc4)n3n2)o1`: 10 µM (active); for `CC(=O)N1N=C(c2ccncc2)OC1(Cc1ccccc1)Cc1ccccc1`: “inactive”.
Turning to `Cc1ccc(CN2CCC(n3nccc3NC(=O)CCCc3ccccc3)CC2)o1`, the Potency result was “inactive”.
On to `COc1cccc(C(=O)Nc2nnc(S(=O)(=O)N3CCCCC3)s2)c1`, for which the Potency entry was “inactive”.
As for `CN(C)C(=S)Nc1ccc(Br)cc1Cl`, the Potency result is “inactive”.
The same measure for `Cc1cc(C)cc(N(CCC#N)C(=O)CN2C(=O)NC3(CCCC3)C2=O)c1`: “inactive”; for `O=C1c2cccc3cc(Br)cc(c23)C(=O)N1Nc1ccccc1`: “inactive”; for `O=c1[nH]cnc2c1c(-c1ccccc1)cn2-c1ccc(F)cc1`: “inactive”.
Consider `O=C(NC(=S)Nc1ccc(S(=O)(=O)Nc2ncccn2)cc1)c1cccc(Br)c1`, for which the Potency result is “inactive”.
The same measure for `CCCCN1C(=O)C(C)=C(C)C1OCCc1ccc(OC)c(OC)c1` (centres undefined): “inactive”; for `CC(C)Cn1cnc2c1c(=O)n(CC(=O)NN)c(=O)n2Cc1ccccc1`: “inactive”; for `O=C(N/N=C/c1cccc([N+](=O)[O-])c1)c1ccncc1`: “inactive”.
The same measure for `CC(C)C[C@@H](COc1ccccc1)N1CCN(CC(C)C)CCC1=O`: “inactive”; for `C=CCNC(=O)CCCOc1cccc(C)c1`: “inactive”.
The same measure for `C=CCC(Nc1ccccc1)c1cccc(OC)c1OC` (centres undefined): “inactive”; for `COc1ccc(-c2oc3ncn(Cc4ccco4)c(=N)c3c2-c2ccc(OC)cc2)cc1`: 12.6 µM (active); for `COc1ccccc1NC(=O)CN(c1ccccc1OC)S(=O)(=O)c1ccccc1`: “inactive”.
Turning to `COc1ccc(-c2nc(N)ncc2-c2ccc(Cl)cc2)c(O)c1`, the Potency entry is “inactive”.
For the compound `CC(=O)c1cccc(NC(=O)COc2ccc(S(=O)(=O)N3CCOCC3)cc2)c1`, the Potency result is “inactive”.
The same measure for `CC(=O)Nc1ccc(S(=O)(=O)N2CCC(C(=O)NC3CC3)CC2)cc1`: “inactive”; for `CCC(CCC(C)C1CCC2C3CC=C4CC(O)CC[C@@]4(C)C3CC[C@@]12C)C(C)C` (some centres undefined): “inactive”; for `Cc1cc(C)c(NC(=O)CN2CCCCCC2)c(C)c1`: “inactive”.
The same measure for `CC1CCCCN1S(=O)(=O)c1ccc(C(=O)Nc2nnc(-c3cccs3)o2)cc1` (centres undefined): 0.0891 µM (active); for `CCc1ccc(S(=O)(=O)Nc2cc3c(cc2N2CCCCC2)n(C)c(=O)c(=O)n3C)cc1`: “inactive”.
Regarding `C/C(=N/NC(=O)c1ccncc1)c1ccc2c(c1)OCO2`, the Potency result is “inactive”.
With `CCCCCNC(=O)Cc1ccc(OC)cc1`, the Potency entry is “inactive”.
For `O=C(NCCOc1cccnc1)c1ccc(OC2CCN(Cc3ccccn3)CC2)cc1`, the Potency entry was “inactive”.
`Cc1cccc(OCCC(=O)Nc2cc(S(=O)(=O)N3CCCCC3)ccc2N2CCOCC2)c1`: the Potency result was “inactive”.
In the case of `Cc1cccnc1NC(=O)Cn1c(=O)oc2ccccc21`, the Potency result was “inactive”.
Take `CC(C)n1c(-c2ccncc2)n[nH]c1=S`: the Potency was 12.6 µM (active).
The same measure for `Cn1c(Cc2cccs2)nnc1SCC(=O)Nc1ccccc1`: “inactive”.
For the compound `O=C(Nc1ccc(F)cc1)C(=O)c1cn(CC(=O)N2CCOCC2)c2ccccc12`, the Potency entry was “inactive”.
For the compound `COc1ccc2c(c1)OC(O)(C(F)(F)C(F)F)CC2=O` (centres undefined), the Potency is 12.6 µM (active).
The same measure for `COc1ccccc1N1CCC(N2CCN(CC(C)(C)C)C(CCO)C2)CC1` (centres undefined): “inactive”; for `Cc1cc(OCC(=O)Nc2c(C)n(C)n(-c3ccccc3)c2=O)ccc1[N+](=O)[O-]`: “inactive”; for `Cc1c2cnn(CC(=O)NCc3ccccn3)c(=O)c2c(C)n1Cc1ccc(Cl)cc1`: “inactive”.
The same measure for `COc1ccccc1N1CCN(C(=O)c2cc(=O)c3cc(C)ccc3o2)CC1`: “inactive”; for `CC1CC(=S)Nc2ccccc2N1Cc1ccccc1` (centres undefined): 1.41 µM (active); for `COc1ccc(C)cc1Nc1nc(-c2c(C)[nH]c3ccccc23)cs1`: “inactive”.
For `CC(CC(=O)O)CC(=O)NNC(=O)c1cccc(Br)c1` (centres undefined), the Potency entry is “inactive”.
The same measure for `CC(=O)Nc1ccc(NC(=S)NC(=O)/C=C/c2ccccc2)cc1`: “inactive”.
The same measure for `O=C(CNC(=O)c1cccnc1)N/N=C/c1cc(Br)c(O)c(Br)c1`: “inactive”.
The same measure for `CN(C)C(=O)Cn1c(=O)n(S(=O)(=O)c2ccccc2)c2ccccc21`: “inactive”; for `Cc1ccc(C)c(NC(=O)c2cc(-c3cc(C)cc(C)c3O)n[nH]2)c1`: “inactive”.
For the compound `COc1ccc(C(C(=O)NC(C)(C)C)N(Cc2ccc(F)cc2)C(=O)CCC(=O)Nc2cc(C)on2)cc1` (centres undefined), the Potency result is “inactive”.
As for `CCCCCCC(=O)N(O)C1CC(=O)N(c2ccccc2)C1=O` (centres undefined), the Potency was 2.82 µM (active).
The same measure for `O=C(N/N=C/c1ccc(OCc2ccccc2)cc1)c1ccc(O)cc1`: 8.91 µM (active); for `C=CC(=O)c1ccc2ccccc2c1`: 0.631 µM (active).
As to `CCC1OC(c2ccc([N+](=O)[O-])cc2)=Nc2ccccc21` (centres undefined), the Potency entry is “inactive”.
The same measure for `COc1cccc(NC(=S)NCc2ccco2)c1`: 11.2 µM (active); for `Cc1cc2nc(C(F)(F)F)cc(-c3cccs3)n2n1`: “inactive”.
Regarding `COCn1c(COc2ccccc2)nc2ccccc21`, the Potency result is “inactive”.
On to `COc1ccc(NS(=O)(=O)c2ccc(NC(=S)NC(=O)CC(C)C)cc2)cc1`, for which the Potency result is “inactive”.
The same measure for `CC(Sc1nncn1C)C(=O)Nc1cc(C(F)(F)F)ccc1N1CCOCC1` (centres undefined): “inactive”.
On to `Cc1cc(C)cc(OCC(=O)NC(C)c2ccccc2)c1` (centres undefined), for which the Potency entry was “inactive”.
As to `COc1ccc(-c2nnc3n2CCCCC3)cc1`, the Potency result is “inactive”.
The same measure for `COc1ccc(C(=O)NC(=S)Nc2ccc(Cl)cn2)cc1OC`: 7.94 µM (active); for `COc1ccc(-c2c3c(=O)n(C)c(=O)n(C)c3cn2-c2cccc(OC)c2)cc1`: “inactive”; for `CCOc1ccc(C(=O)Nc2ccc(S(=O)(=O)Nc3cc(C)on3)cc2)cc1`: “inactive”.
As to `CCCc1[nH]nc2c1C(c1c(C)nn(-c3ccccc3)c1Cl)C(C#N)=C(N)O2` (centres undefined), the Potency entry is “inactive”.
Regarding `COc1ccc(CCNC(=O)c2ccccc2OCc2ccccc2)cc1`, the Potency result was “inactive”.
The same measure for `CN(C)CCCN(C(=O)c1ccc(S(=O)(=O)N2CCCCCC2)cc1)c1nc2ccc(Br)cc2s1`: 2.82 µM (active); for `COc1ccc(C)cc1N(CC(=O)NC(C)c1ccccc1)S(C)(=O)=O` (centres undefined): “inactive”; for `COC(=O)c1ccccc1NC(=O)CSc1nc2c(c(=O)[nH]1)CCC2`: “inactive”.
With `CCOC(=O)CSc1nc2ccc(C)cc2n2cnnc12`, the Potency result was “inactive”.
In the case of `CCOc1ccc(-c2noc(CCC(=O)NC3CCCC3)n2)cc1OC`, the Potency result is “inactive”.
For the compound `Cc1ccc2cc(C)c(N3CCN(c4ccc(F)cc4)CC3)nc2c1`, the Potency entry is “inactive”.
The same measure for `Cc1cc(Nc2ccccc2)nc(N)n1`: “inactive”; for `CC(C)Oc1ccc(CCc2n[nH]c(=S)n2Cc2ccccc2)cc1`: 3.16 µM (active); for `COc1ccc(C(=O)Nc2ccccc2C(=O)N/N=C/c2ccccc2OC)cc1`: 15.8 µM (active).
For the compound `COc1cc(N2C(=O)CSC2=S)cc(OC)c1OC`, the Potency result was “inactive”.
The same measure for `CC1=C/C(=N\OS(=O)(=O)c2ccccc2)C=CC1=O`: 1.58 µM (active).
On to `CCOc1c(CNCc2ccc(C(=O)O)cc2)cccc1OC`, for which the Potency result was “inactive”.
With `Cc1cc(C)nc(NS(=O)(=O)c2ccc(N3C(=O)C4CCCCC4C3=O)cc2)n1` (centres undefined), the Potency entry was “inactive”.

(Values after PubChem BioAssay AID2551 (National Center for Advancing Translational Sciences (NCATS), 2010).)
